Laboratory results from PubChem BioAssay AID1159580 (chemical genetic matrix, 2015).
Several values for one entry are separate records, joined by “and”; a condition that tells them apart may be missing. Equal values may be shown once. About 2,000 (36%) of roughly 5,500 compounds were called active. Inconclusive results (about 18%) are left out. Cut-off read from the data, not from the text of the source: active = normalized growth mostly below about 0.91 (no sharp cut-off); inconclusive = no clear call, values can overlap the other calls; inactive = mostly above about 0.92. The list shows a part of the results.

Test: chemical genetic growth profiling, strain panel (AID 1159580);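 note: tested at 20 µM; growth read once vehicle control cultures reached saturation at 30 °C; 1 = growth at the plate median or of vehicle wells; lower values mean less growth of the strain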
Settings: S. cerevisiae deletion strains, growth OD

Measured: normalized growth

CCCCCCCCCCCCC[N+](C)(C)Cc1ccccc1
active: locus YAL013W, strain DEP1, active compounds read low 0.0555 | locus YAL021C, strain ccr4, active compounds read low 0.0637 | locus YAL026C, strain drs2, active compounds read low 0.0609 | locus YAL030W, strain snc1, active compounds read low 0.0556 | locus YBL061C, strain skt5, active compounds read low 0.0585 | locus YBR009C, strain hhf1, active compounds read low 0.0639 | locus YBR021W, strain FUR4, active compounds read low 0.0876 | locus YBR023C, strain chs3, active compounds read low 0.0617 | locus YBR171W, strain sec66, active compounds read low 0.0746 | locus YBR229C, strain ROT2, active compounds read low 0.0463 | locus YBR231C, strain swc5, active compounds read low 0.0605 | locus YBR279W, strain paf1, active compounds read low 0.0571 | locus YCL011C, strain gbp2, active compounds read low 0.0555 | locus YCL016C, strain dcc1, active compounds read low 0.0666 | locus YCL029C, strain bik1, active compounds read low 0.0604 | locus YCL069W, strain vba3, active compounds read low 0.0638 | locus YCR088W, strain abp1, active compounds read low 0.059 | locus YDL005C, strain med2, active compounds read low 0.073 | locus YDL035C, strain GPR1, active compounds read low 0.0501 | locus YDL040C, strain nat1, active compounds read low 0.0568 | locus YDL074C, strain BRE1, active compounds read low 0.078 | locus YDL101C, strain DUN1, active compounds read low 0.0549 | locus YDL134C, strain PPH21, active compounds read low 0.0476 | locus YDL185W, strain tfp1, active compounds read low 0.0592 | locus YDL192W, strain arf1, active compounds read low 0.0605 | locus YDR001C, strain nth1, active compounds read low 0.0567 | locus YDR069C, strain doa4, active compounds read low 0.0672 | locus YDR101C, strain arx1, active compounds read low 0.0615 | locus YDR137W, strain rgp1, active compounds read low 0.12 | locus YDR159W, strain sac3, active compounds read low 0.0884 | locus YDR162C, strain NBP2, active compounds read low 0.0468 | locus YDR195W, strain ref2 0.118 | locus YDR297W, strain sur2, active compounds read low 0.0581 | locus YDR318W, strain mcm21, active compounds read low 0.063 | locus YDR334W, strain swr1, active compounds read low 0.0601 | locus YDR335W, strain msn5, active compounds read low 0.0563 | locus YDR388W, active compounds read low 0.0567 | locus YDR392W, strain spt3, active compounds read low 0.0701 | locus YDR502C, strain sam2, active compounds read low 0.0651 | locus YEL003W, strain gim4, active compounds read low 0.0517 | locus YEL037C, strain rad23, active compounds read low 0.0542 | locus YEL061C, strain CIN8 (second series), active compounds read low 0.0587 | locus YEL061C, strain CIN8, active compounds read low 0.0483 | locus YER015W, strain faa2, active compounds read low 0.0622 | locus YER016W, strain bim1, active compounds read low 0.063 | locus YER110C, active compounds read low 0.0733 | locus YER111C, strain swi4, active compounds read low 0.0674 | locus YER155C, strain BEM2 (second series), active compounds read low 0.0862 | locus YER155C, strain BEM2, active compounds read low 0.0618 | locus YER167W, strain BCK2, active compounds read low 0.0502 | locus YFR010W, strain ubp6, active compounds read low 0.0662 | locus YGL078C, strain dbp3, active compounds read low 0.0681 | locus YGL086W, strain mad1, active compounds read low 0.0582 | locus YGL167C, strain pmr1, active compounds read low 0.0698 | locus YGL173C, strain kem1, active compounds read low 0.0657 | locus YGL227W, strain vid30, active compounds read low 0.0603 | locus YGL240W, strain doc1, active compounds read low 0.0764 | locus YGL248W, strain PDE1, active compounds read low 0.0462 | locus YGL253W, strain hxk2, active compounds read low 0.0524 | locus YGR078C, strain PAC10, active compounds read low 0.0524 | locus YGR135W, strain pre9, active compounds read low 0.0647 | locus YGR229C, strain SMI1, active compounds read low 0.0592 | locus YGR252W, strain gcn5, active compounds read low 0.206 | locus YHR013C, strain ard1, active compounds read low 0.102 | locus YHR027C, strain rpn1, active compounds read low 0.0626 | locus YHR030C, strain SLT2, active compounds read low 0.0492 and 0.104 | locus YHR079C, strain IRE1 (second series), active compounds read low 0.0567 | locus YHR079C, strain IRE1, active compounds read low 0.111 | locus YHR094C, strain hxt1, active compounds read low 0.058 | locus YHR129C, strain ARP1, active compounds read low 0.0544 | locus YHR142W, strain chs7, active compounds read low 0.0737 | locus YHR200W, strain rpn10, active compounds read low 0.0601 | locus YIL066C, strain RNR3, active compounds read low 0.0508 | locus YIL073C, strain SPO22, active compounds read low 0.129 | locus YIL125W, strain kgd1, active compounds read low 0.0665 | locus YIR030C, strain dcg1, active compounds read low 0.0594 | locus YJL092W, strain hpr5, active compounds read low 0.0601 | locus YJL095W, strain BCK1 (second series), active compounds read low 0.0575 | locus YJL095W, strain BCK1, active compounds read low 0.0546 and 0.0934 | locus YJL115W, strain asf1, active compounds read low 0.0698 | locus YJL129C, strain trk1, active compounds read low 0.0815 | locus YJL134W, strain LCB3, active compounds read low 0.0471 | locus YJL154C, strain vps35, active compounds read low 0.0584 | locus YJL164C, strain tpk1, active compounds read low 0.0596 | locus YJL166W, strain qcr8, active compounds read low 0.0642 | locus YJL168C, strain set2, active compounds read low 0.0571 | locus YJL187C, strain SWE1 (second series), active compounds read low 0.0466 | locus YJR043C, strain POL32, active compounds read low 0.0593 | locus YJR066W, strain TOR1, active compounds read low -0.000757
